# Screen size: about 48,000 compounds; about 13,000 (27%) showed an effect of 50% or more. The list shows a part of the results.
# Test system: Wolbachia pipientis
# Assay: Anti-Wolbachia Cell-Based Screen
# Assay type: functional
# Parameters: scale not given: in the data most compounds retested in dose-response had high values
# Conditions: 5 µM
row,SMILES,Percent Effect [%]
1,CC1(C(=O)N2CCC(n3cc(C4(O)CCCC4)nn3)CC2)CCCCC1,-2.498
2,CC(=O)NCC1CCN(c2cc(C(C)C)nc3ccnn23)CC1,-0.4994
3,Cc1ccc(CC(=O)N2CCc3nnc(N(C)C)cc3C2)cn1,-3.136
4,COc1ccc(C(=O)NCC(c2cccn2C)N2CCN(C)CC2)cc1 (centres undefined),104.9
5,O=C(NCC1(O)CCOC1)NCC1(c2ccccc2Cl)CC1 (centres undefined),3.661
6,CCOCCC(=O)N(C)c1ccc(F)c(Cl)c1,-4.782
7,Cn1nc(Cn2ccnc2)c2c1CN(Cc1ccoc1)C2.O=C(O)C(F)(F)F.O=C(O)C(F)(F)F,-6.284
8,Cn1ncc2c(N3CCS(=O)(=O)CC3)nc(C3CCCC3)nc21,-3.304
9,CCOCC(=O)N1CC(=O)Nc2cc(Br)ccc21,-5.264
10,CCNC(=O)N1CCC2(CC1)CCn1c(-c3cccc(OC)c3)cnc12,-4.783
11,CO[C@H]1CN(C(C)C)C[C@@H]1NC(=O)c1cc(-c2ccccc2O)n[nH]1,3.341
12,CN(CCOCC1CC1)C(=O)Nc1ccc([S+](C)[O-])c(F)c1 (centres undefined),94.49
13,C[C@@H]1CN(C(=O)c2ccc(Br)cc2F)CC(C(N)=O)O1 (some centres undefined),-4.259
14,CNS(=O)(=O)Cc1ccc(CNC(=O)Nc2cccnc2)cc1,-4.432
15,COc1ccc(CCc2nnc(NC(=O)C3CC34CCC4)s2)cc1OC (centres undefined),134.8
16,OCC1(CC2CC2)CCCN(Cc2ccc(C(F)(F)F)nc2)C1 (centres undefined),-8.11
17,CCNC(=O)CN(CC)C(=O)Cc1csc(C(C)C)n1,11.15
18,Cc1cccc2c1nc1n2[C@@H](CNC(=O)c2ccncc2)COC1,-9.503
19,CCC(=O)N1CCC(c2nc(O)c3c(n2)CN(C2CCCCC2)CC3)C1 (centres undefined),94.52
20,Cc1ccn2ncc(C(=O)N3CCCC(n4nc(C)nc4C)C3)c2n1 (centres undefined),0.3182
21,CCCc1cc(NCCn2cccn2)n2ncnc2n1,-13
22,COCC(O)CN1CCC(NC(=O)c2cccc(C)c2)CC1 (centres undefined),-8.408
23,O=C(O)C(F)(F)F.O=C(O)C(F)(F)F.c1cncc(COCc2nnc3n2CCN(CC2CC2)C3)c1,-1.478
24,O=C(Cc1nc(-c2ccncc2)n[nH]1)N1CCOCC1,104.3
25,CS(=O)(=O)NCCNC(=O)NC1(c2ccc(Cl)cc2)CCC1,-10.79

row,SMILES,Percent Effect [%]
1,Cc1cnn(CCNCC(=O)NCC2(c3ccccc3)CCC2)c1,6.79
2,CN1[C@@H](C(=O)NCC2CC2)C[C@H]2CN(Cc3cccc(C#N)c3)C[C@H]21.O=C(O)C(F)(F)F.O=C(O)C(F)(F)F,99.16
3,O=C(Cc1ccc(F)c(F)c1)NC1COc2ccccc2C1=O (centres undefined),-17.04
4,Cc1cc(C)cc(OCCN(C)Cc2ccc(S(=O)(=O)N(C)C)o2)c1,89.38
5,COc1ccccc1OC1CCN(C(=O)c2cccc(O)c2C)CC1,0.8848
6,CCS(=O)(=O)N1CCCC2(CCCC(=O)N2C)C1 (centres undefined),-13.94
7,CC(=O)NC(C(=O)N1CCn2cncc2C1)C(C)C (centres undefined),3.291
8,Cc1cccc(CN2CCc3onc(CN(C)C)c3C2)n1,101.4
9,COCC(=O)N1CCC(C(=O)N(C)C(C)c2ccon2)CC1 (centres undefined),2.013
10,O=C(CCCn1cncn1)N1CCC2(CCCN(C3CCCC3)C2=O)C1 (centres undefined),-21.81
11,Cn1ccc2cc(CC3COCCN(C(=O)c4cccnc4)C3)ccc21 (centres undefined),69.9
12,O=C(CCCc1ccccn1)N1CCC(n2cccc2)CC1,17.05
13,O=C(CCc1ccc(F)cc1)NS(=O)(=O)c1ccc2c(c1)OCCO2,-1.397
14,NC(=O)CN1CCC(C(=O)NCc2ccc3c(c2)OCCCO3)CC1,-4.067
15,C[C@@H]1CN(C(=O)CSc2nncn2C)C[C@@]1(O)C1CC1,-9.811
16,CC(=O)NCCNc1nc(C2CCCC2)nc2c1cnn2C,-24.98
17,COCCOc1ccc(NC(=O)N2CCCC2c2cc(C)no2)cn1 (centres undefined),-1.531
18,CCN(CC)C(=O)Cn1cc(C(=O)NCCc2scnc2C)nn1,5.922
19,CC(C)Cc1ncc2c(n1)CN(C(=O)c1ccc(Cn3ccnc3)o1)C2,-18.35
20,CS(=O)(=O)N1C[C@@H]2COC[C@]2(C(=O)NCCc2cccs2)C1,-42.96
21,Cc1cc(C(=O)NCC2CCC3(CC2)OCCO3)[nH]n1,-25.64
22,COCc1nc2ncc3c(=O)n(-c4ccc(C(C)=O)cc4)ccc3n2n1,38.7
23,Cc1csc(CN2CCC[C@]3(C[C@@H](OCC4CC4)CO3)C2)n1.O=C(O)C(F)(F)F,105.3
24,CCc1nnc(Nc2cccc(C3CCN(CCO)CC3)n2)s1,-9.2
25,CN(Cc1cccc(O)c1)C(=O)c1ccc(CCC(C)(C)O)cc1,-13.77

row,SMILES,Percent Effect [%]
1,CCc1cc(N2CCC(NC(=O)CCC3CCCO3)CC2)ncn1 (centres undefined),-4.201
2,c1ccc(CCN2CCN(C3CCOC4(CCOCC4)C3)CC2)nc1 (centres undefined),69.95
3,CC1CCN(CCCNC(=O)C2CCCCC2)CC1,13.42
4,COc1ccccc1OCC(=O)N1CCC[C@]2(C[C@@H](OC)CO2)C1,-30.12
5,CCC(C)N(C)CCNC(=O)c1ccccc1OCCOC (centres undefined),91.86
6,CN1CC(=O)N(c2cccc(F)c2)CC12CCN(Cc1cccnc1)C2.O=C(O)C(F)(F)F.O=C(O)C(F)(F)F.O=C(O)C(F)(F)F (centres undefined),-7.08
7,CS(=O)(=O)NCC(=O)N1CCCC1c1noc(C2CC2)n1 (centres undefined),-4.288
8,COc1cc2cc(C)c(SCCN3CCCC3)nc2cc1OC.Cl,167.2
9,O=C(CCCc1ccccn1)NCC(O)c1c(F)cccc1F (centres undefined),14.04
10,COc1cccc(CNC(=O)NC2(c3nc(C)no3)CCCCC2)c1,-3.756
11,Cc1cccc(CN2CC[C@@H]3O[C@@H](C(=O)N4CCN(C)CC4)C[C@@H]32)c1,93.61
12,CN(C)CC(=O)N1CCc2ncnc(-c3ccoc3)c2CC1,-8.225
13,O=C(COc1coc(CN2CCCCC2)cc1=O)Nc1ccccc1Cl,12.81
14,Cc1cccnc1CNc1ccc(C(=O)N2CCc3ccccc32)cn1,0
15,Cc1cc(C)n(C2CCN(S(C)(=O)=O)CC2)n1,88.3
16,CC(C#N)(NC(=O)Cn1cc(I)cn1)C1CC1 (centres undefined),6.618
17,CC(C)(CNCc1ccc(OCc2cscn2)cc1)C(N)=O.Cl,0.3922
18,COCC(=O)N1CCC2(CC1)CN(CC1CC1)c1ccc(F)cc12,102.5
19,CC(C)CNC(=O)CN(CC(=O)NCC(C)C)S(C)(=O)=O,89.59
20,Cc1cc(NC(=O)CN2CCn3c(nnc3C(C)C)C2)no1,1.243
21,CC(C)(C)CC(=O)N1CC[C@H]2CC(=O)N(CCc3c[nH]cn3)CC[C@H]2C1,-18.99
22,CC(C)N(Cc1ccccc1)Cc1csc(-c2ncccn2)n1,-35.25
23,Cc1nc(C)c(CNC(=O)NC(c2nnc3n2CCC3)C(C)C)s1 (centres undefined),-4.122
24,O=C(CC1CC1)NC[C@]12COC[C@H]1CN(c1ncccn1)C2.O=C(O)C(F)(F)F,-5.322
25,CN(C)C(=O)CN1CCC2(CC1)CC(=O)c1ccc3ccccc3c1O2,109.8

row,SMILES,Percent Effect [%]
1,COCCN(CC(C)C)C(=O)c1cccc(Nc2cnccn2)c1,186.1
2,CN(C)S(=O)(=O)N1CCC2(COCc3cnc(-c4cccnc4)nc32)C1 (centres undefined),117.1
3,Cn1cnc2c1CCN(C(C(=O)N1CCCCC1)c1ccccc1)C2 (centres undefined),18.33
4,CCOCc1cnc2n1CCN(Cc1nc(C)cs1)C2C.O=C(O)C(F)(F)F (centres undefined),-1.73
5,Cn1cc(CN2C[C@@H]3COC[C@]3(COCC3CC3)C2)cn1.O=C(O)C(F)(F)F,100.8
6,CCOCCOC(C)C(=O)Nc1ccc2[nH]c(C)cc2c1 (centres undefined),4.03
7,O=C(NCCN1CCNC1=O)c1cc(-c2ccc(O)cc2)n[nH]1,6.287
8,Cc1ccccc1SCC(=O)Nn1cnnc1,-2.526
9,Cc1nc(COC(=O)c2cccc3c2OCCO3)cs1,117.7
10,CC(C)N(Cc1ccccn1)C(=O)CN(C)C(=O)c1cccs1,109.7
11,c1ncn(CC2CCCN(Cc3nc(C4CC4)no3)C2)n1 (centres undefined),-1.701
12,Cn1nccc1-c1nnn2c1COCC(CNC1CCOCC1)C2.O=C(O)C(F)(F)F.O=C(O)C(F)(F)F (centres undefined),88.78
13,CN(CC1CCCC1)C(=O)c1cn(C)nc1-c1cccnc1,-17.59
14,COc1ccc(Oc2ncccc2C(N)=O)cc1CN1CCCC1,-15.13
15,CN(Cc1ccccc1)C(=O)CS(=O)(=O)Cc1ccc(Cl)c(Cl)c1,-2.386
16,Cc1ccsc1CCNC(C)C(=O)NC1CCCC1 (centres undefined),3.624
17,O=C1NCCN1C1CCN(Cc2nc(-c3ccsc3)no2)CC1,100.1
18,Cc1ccc(C)c(OC2CCN(C(=O)CNc3ccccc3Cl)CC2)c1,209.6
19,COc1ccc(OC2CCN(C(=O)c3cnc(C)s3)CC2)cc1,-7.331
20,Cc1csc(C2CCCCN2C(=O)CN(C)C2CC2)n1 (centres undefined),3.375
21,O=C(C1CCOCC1)N(CCc1ccccc1)C1CCOC1 (centres undefined),-13.84
22,Cl.NCCCNS(=O)(=O)Cc1ccc(Br)cc1,-40.39
23,Cc1ncnc2c1CCN(C(=O)c1ccoc1)CC2,-3.432
24,COCCN(CCN(C)C)C(=O)NC1CC1,-6.538

# From ChEMBL document CHEMBL3988442, “University of Dundee, Small-Polar-MMV Screening Library” (2021)
